Data reported in PubChem BioAssay AID1159580 (chemical genetic matrix, 2015).
Where “and” joins values, the source holds several entries; their conditions need not be identical. Equal values may be shown once. The campaign covered roughly 5,500 compounds. About 2,000 (36%) were called active. Another 18% or so got no clear call; they are omitted. Rule as the data show it: active = normalized growth mostly below about 0.91 (no sharp cut-off); inconclusive = no clear call, values can overlap the other calls; inactive = mostly above about 0.92. The list shows a part of the results.

Test: chemical genetic growth profiling, strain panel (AID 1159580);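 also: tested at 20 µM; growth read once vehicle control cultures reached saturation at 30 °C; 1 = growth at the plate median or of vehicle wells; lower values mean less growth of the strain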
Conditions: growth OD

Measured: normalized growth

CC(C)NCC(O)c1ccc(O)c(O)c1 (stereo not given)
inactive: S. cerevisiae deletion strains, locus YJR075W, strain HOC1, stronger effect = lower value 1.01 and 1.02 | S. cerevisiae deletion strains, locus YKL009W, strain mrt4, stronger effect = lower value 0.979 | S. cerevisiae deletion strains, locus YKL068W, stronger effect = lower value 0.994 | S. cerevisiae deletion strains, locus YKL085W, strain MDH1 (second series), stronger effect = lower value 0.994 | S. cerevisiae deletion strains, locus YKL085W, strain MDH1, stronger effect = lower value 0.994 | S. cerevisiae deletion strains, locus YKL160W, strain elf1, stronger effect = lower value 0.966 | S. cerevisiae deletion strains, locus YKL190W, strain CNB1, stronger effect = lower value 0.996 | S. cerevisiae deletion strains, locus YKR001C, strain vps1, stronger effect = lower value 0.985 | S. cerevisiae deletion strains, locus YKR026C, strain gcn3, stronger effect = lower value 0.991 | S. cerevisiae deletion strains, locus YKR091W, strain srl3, stronger effect = lower value 0.996 | S. cerevisiae deletion strains, locus YLL001W, strain dnm1, stronger effect = lower value 0.955 | S. cerevisiae deletion strains, locus YLL026W, stronger effect = lower value 0.997 | S. cerevisiae deletion strains, locus YLL041C, strain sdh2, stronger effect = lower value 0.99 | S. cerevisiae deletion strains, locus YLR027C, strain aat2, stronger effect = lower value 1 | S. cerevisiae deletion strains, locus YLR039C, strain RIC1, stronger effect = lower value 1.08 | S. cerevisiae deletion strains, locus YLR058C, strain SHM2, stronger effect = lower value 1.01 | S. cerevisiae deletion strains, locus YLR102C, strain apc9, stronger effect = lower value 1 | S. cerevisiae deletion strains, locus YLR113W, strain HOG1, stronger effect = lower value 0.97 | S. cerevisiae deletion strains, locus YLR221C, strain rsa3, stronger effect = lower value 0.949 | S. cerevisiae deletion strains, locus YLR258W, strain gsy2, stronger effect = lower value 0.979 | S. cerevisiae deletion strains, locus YLR262C, strain YPT6 (second series), stronger effect = lower value 0.954 | S. cerevisiae deletion strains, locus YLR262C, strain YPT6, stronger effect = lower value 1.01 | S. cerevisiae deletion strains, locus YLR268W, strain sec22, stronger effect = lower value 1 | S. cerevisiae deletion strains, locus YLR320W, strain mms22, stronger effect = lower value 0.962 | S. cerevisiae deletion strains, locus YLR330W, strain CHS5, stronger effect = lower value 1.02 | S. cerevisiae deletion strains, locus YLR342W, strain FKS1 (second series), stronger effect = lower value 1.01 | S. cerevisiae deletion strains, locus YLR342W, strain FKS1, stronger effect = lower value 0.991 | S. cerevisiae deletion strains, locus YLR357W, strain rsc2, stronger effect = lower value 0.959 | S. cerevisiae deletion strains, locus YLR370C, strain arc18, stronger effect = lower value 0.977 | S. cerevisiae deletion strains, locus YLR371W, strain rom2, stronger effect = lower value 0.998 | S. cerevisiae deletion strains, locus YLR384C, strain iki3, stronger effect = lower value 0.996 | S. cerevisiae deletion strains, locus YLR418C, strain cdc73, stronger effect = lower value 0.986 | S. cerevisiae deletion strains, locus YML016C, strain PPZ1, stronger effect = lower value 1.01 | S. cerevisiae deletion strains, locus YML032C, strain rad52, stronger effect = lower value 0.989 | S. cerevisiae deletion strains, locus YML120C, strain ndi1, stronger effect = lower value 0.966 | S. cerevisiae deletion strains, locus YML124C, strain tub3, stronger effect = lower value 1 | S. cerevisiae deletion strains, locus YMR058W, strain fet3, stronger effect = lower value 0.991 | S. cerevisiae deletion strains, locus YMR078C, strain ctf18, stronger effect = lower value 1.01 | S. cerevisiae deletion strains, locus YMR125W, strain sto1, stronger effect = lower value 0.98 | S. cerevisiae deletion strains, locus YMR129W, stronger effect = lower value 0.991 | S. cerevisiae deletion strains, locus YMR205C, strain PFK2, stronger effect = lower value 0.971 | S. cerevisiae deletion strains, locus YMR223W, strain ubp8, stronger effect = lower value 0.99 | S. cerevisiae deletion strains, locus YMR231W, strain pep5, stronger effect = lower value 0.999 | S. cerevisiae deletion strains, locus YMR307W, strain GAS1, stronger effect = lower value 0.937 and 1.01 | S. cerevisiae deletion strains, locus YNL067W, strain RPL9B, stronger effect = lower value 1.01 | S. cerevisiae deletion strains, locus YNL071W, strain lat1, stronger effect = lower value 0.995 | S. cerevisiae deletion strains, locus YNL128W, strain TEP1, stronger effect = lower value 0.973 | S. cerevisiae deletion strains, locus YNL153C, strain GIM3, stronger effect = lower value 1 | S. cerevisiae deletion strains, locus YNL175C, strain NOP13, stronger effect = lower value 1.01 and 0.97 | S. cerevisiae deletion strains, locus YNL183C, strain NPR1, stronger effect = lower value 0.957 | S. cerevisiae deletion strains, locus YNL197C, strain WHI3, stronger effect = lower value 1.02 and 0.975 | S. cerevisiae deletion strains, locus YNL209W, strain ssb2, stronger effect = lower value 0.989 | S. cerevisiae deletion strains, locus YNL224C, strain SQS1, stronger effect = lower value 1 and 0.985 | S. cerevisiae deletion strains, locus YNL233W, strain BNI4, stronger effect = lower value 1.01 | S. cerevisiae deletion strains, locus YNL248C, strain rpa49, stronger effect = lower value 0.981 | S. cerevisiae deletion strains, locus YNL250W, strain rad50, stronger effect = lower value 0.985 | S. cerevisiae deletion strains, locus YNL271C, strain bni1, stronger effect = lower value 1 | S. cerevisiae deletion strains, locus YNL298W, strain CLA4, stronger effect = lower value 0.998 | S. cerevisiae deletion strains, locus YNL307C, strain MCK1, stronger effect = lower value 0.998 | S. cerevisiae deletion strains, locus YNL322C, strain KRE1 (second series), stronger effect = lower value 0.988 | S. cerevisiae deletion strains, locus YNL322C, strain KRE1, stronger effect = lower value 1.01 and 1 | S. cerevisiae deletion strains, locus YNR049C, strain mso1, stronger effect = lower value 0.995 | S. cerevisiae deletion strains, locus YNR052C, strain pop2, stronger effect = lower value 1 | S. cerevisiae deletion strains, locus YOL006C, strain TOP1, stronger effect = lower value 1.01 | S. cerevisiae deletion strains, locus YOL012C, strain htz1 0.826 | S. cerevisiae deletion strains, locus YOL147C, strain pex11, stronger effect = lower value 1 | S. cerevisiae deletion strains, locus YOR001W, strain rrp6, stronger effect = lower value 0.991 | S. cerevisiae deletion strains, locus YOR061W, strain CKA2, stronger effect = lower value 1.01 | S. cerevisiae deletion strains, locus YOR069W, strain VPS5, stronger effect = lower value 1.01 | S. cerevisiae deletion strains, locus YOR070C, strain gyp1, stronger effect = lower value 0.985 | S. cerevisiae deletion strains, locus YOR080W, strain dia2, stronger effect = lower value 0.992 | S. cerevisiae deletion strains, locus YOR083W, strain WHI5 (second series), stronger effect = lower value 0.998 and 0.969 | S. cerevisiae deletion strains, locus YOR083W, strain WHI5, stronger effect = lower value 0.981 | S. cerevisiae deletion strains, locus YOR106W, strain vam3, stronger effect = lower value 0.953 | S. cerevisiae deletion strains, locus YOR136W, strain idh2, stronger effect = lower value 0.997 | S. cerevisiae deletion strains, locus YOR144C, strain elg1, stronger effect = lower value 1 | S. cerevisiae deletion strains, locus YOR184W, strain ser1, stronger effect = lower value 1.01 | S. cerevisiae deletion strains, locus YOR231W, strain MKK1, stronger effect = lower value 0.952 | S. cerevisiae deletion strains, locus YOR265W, strain rbl2, stronger effect = lower value 0.996 | S. cerevisiae deletion strains, locus YOR270C, strain vph1, stronger effect = lower value 0.995 | S. cerevisiae deletion strains, locus YOR290C, strain snf2, stronger effect = lower value 0.939 | S. cerevisiae deletion strains, locus YOR316C, strain cot1, stronger effect = lower value 1.01 | S. cerevisiae deletion strains, locus YPL051W, strain arl3, stronger effect = lower value 0.967 | S. cerevisiae deletion strains, locus YPL055C, strain LGE1, stronger effect = lower value 1.01 | S. cerevisiae deletion strains, locus YPL078C, strain atp4, stronger effect = lower value 0.983 | S. cerevisiae deletion strains, locus YPL106C, strain sse1, stronger effect = lower value 0.929 | S. cerevisiae deletion strains, locus YPL240C, strain hsp82, stronger effect = lower value 0.976 | S. cerevisiae deletion strains, locus YPL241C, strain CIN2, stronger effect = lower value 0.994 | S. cerevisiae deletion strains, locus YPL256C, strain CLN2, stronger effect = lower value 0.99 | S. cerevisiae deletion strains, locus YPR119W, strain clb2, stronger effect = lower value 0.995 | S. cerevisiae deletion strains, locus YPR141C, strain kar3, stronger effect = lower value 0.992 | S. cerevisiae deletion strains, locus YPR163C, strain tif3, stronger effect = lower value 0.999 | S. cerevisiae deletion strains, locus YPR167C, strain met16, stronger effect = lower value 0.997 | S. cerevisiae deletion strains, strain wtn01, stronger effect = lower value 0.993 | S. cerevisiae strains, strain wild type, stronger effect = lower value 0.994
